These results are taken from PubChem BioAssay AID651813 (National Center for Advancing Translational Sciences (NCATS), 2012).

In all, about 2,100 compounds went through this assay and about 1,100 (52%) were called active. Roughly 27% stayed inconclusive and do not appear here. The call rests on the fitted dose curve; in most records, active means well fitted inhibition curve with a large enough effect; inconclusive means small, poorly fitted or top-dose-only effect; inactive means no such curve, though single readings can be large or run the other way. The set was probably picked from earlier hits. This is one part of the list.
Potency means the concentration at half of the fitted maximal effect.

Chain of DNA dC->dU-editing enzyme APOBEC-3G (Homo sapiens) (Q9HC16 whole entry, looked up): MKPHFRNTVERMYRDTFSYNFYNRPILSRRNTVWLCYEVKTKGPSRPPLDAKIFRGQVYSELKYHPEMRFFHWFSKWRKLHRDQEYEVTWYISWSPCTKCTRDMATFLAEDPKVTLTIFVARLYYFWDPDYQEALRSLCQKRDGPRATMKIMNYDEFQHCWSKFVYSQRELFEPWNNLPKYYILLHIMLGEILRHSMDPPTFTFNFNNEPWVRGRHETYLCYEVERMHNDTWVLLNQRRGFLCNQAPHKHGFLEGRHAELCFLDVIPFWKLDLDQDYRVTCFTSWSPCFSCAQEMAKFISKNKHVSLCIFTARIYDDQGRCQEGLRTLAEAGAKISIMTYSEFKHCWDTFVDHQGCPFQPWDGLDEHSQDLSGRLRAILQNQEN

The experiment addresses DNA dC->dU-editing enzyme APOBEC-3G (Homo sapiens) (UniProt Q9HC16). In words: qHTS for inhibitors of Vif-A3G interactions: Cherry picks counterscreen.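 Further: hits raise yellow fluorescence by blocking Vif-driven A3G-eYFP degradation; nearly all actives have a fitted effect of over 70% in size.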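 On max response: max response given as percent of control signal.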 The note with it: HeLa A3G-eYFP + Vif (tagged APOBEC3G with the HIV-1 protein that degrades it), eYFP fluorescence, 24 h. The procedure, abridged: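 HeLa cells stably expressing A3G-eYFP and Vif were treated for 24 h at 37 deg C with compounds at several concentrations; yellow fluorescence (Ex 488 nm, Em 500-530 nm) read by Acumen Explorer, MG132 as positive control.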
Turning to `O=C(NCCC1=CCCCC1)C1CCC(CNc2nc(=S)[nH]c3ccccc23)CC1` (stereo unspecified), the max response is -2.72% (inactive).
As to `CCS(=O)(=O)Nc1cccc(C2=NN(C(=O)c3ccco3)C(c3ccco3)C2)c1` (stereo unspecified), the Potency is 14 µM (active).
On the same count and under the same terms, the figure for `COc1cc(/C=C/C(=O)c2ccc3c(c2)OCCO3)cc(Br)c1OCC(=O)N(C)C` is 14 µM (active).
Consider `CCc1ccc(/C=N/NC(=O)c2cc(-c3ccncc3)nc3ccccc23)s1`, for which the Potency is 3.53 µM (active).
Still for that read-out and setting: for `Cc1c(CCCl)c(Cl)n2c(nc3ccccc32)c1C#N` the value was 9.94 µM (active).
In the case of `O=C(NCc1ccco1)c1cccc2c1C(=O)c1ccc(N3CCC(Cc4ccccc4)CC3)cc1S2(=O)=O`, the Potency was 23.1 µM (active).
On to `CN(C)c1ccccc1-c1cc(NC=O)c2ncc(-c3cccc(C(F)(F)F)c3)n2c1`, for which the Potency was 12.5 µM (active).
The same measure, in the same setting: the figure for `O=C(c1[nH]c(C(F)(F)F)nc1-c1ccccc1)N1CCN(c2cccc(C(F)(F)F)n2)CC1` is 6.27 µM (active); for `COc1cc2cc(-c3ccc(OC)c(OC)c3C)nc(N)c2cc1OC` it is 2.8 µM (active).
On the same count and under the same terms, for `CN1CCCc2cc(/C=C/c3ccnc4ccccc34)ccc21` the value was 5.8 µM (active).
With `Cc1ccc2nc(/C(C#N)=C/c3ccc(-c4cccc(Cl)c4)o3)[nH]c2c1`, the Potency is 8.2 µM (active).
`Cc1c(C(=O)OC2CCCCC2)[nH]c2c1C(=O)CC(c1ccccc1Cl)C2` (stereo unspecified): the Potency was 9.2 µM (active).
Regarding `COc1ccccc1-c1cc(C(=O)NN)[nH]n1`, the max response was 14.5% (inactive).
For `COc1cc(C2c3cc4c(cc3OC(C)(N3CCCC3)C2C)OCO4)cc(OC)c1OC` (stereo unspecified), the Potency is 0.994 µM (active).
As for `COc1ccc(C2C(C#N)=C(N)Oc3cc(N)ccc32)cc1OC` (stereo unspecified), the Potency is 9.94 µM (active).
Take `Cc1sc2nc(SCC(=O)N3CCOCC3)[nH]c(=O)c2c1-c1ccccc1`: the max response is -5.17% (inactive).
For the molecule `N#C/C(=C/c1ccc(N2CCCCCC2)o1)c1ccc(Cl)cc1`, the Potency is 2.91 µM (active).
The same measure, in the same setting: for `Cc1[nH]c2ccccc2c1/C=N/Nc1ccc([N+](=O)[O-])cc1` the value was 8.2 µM (active).
The same measure, in the same setting: the figure for `Cc1ccc(C)c2nc3sc(C(=O)N4CCOCC4)c(N)c3cc12` is 17.7 µM (active).
Still for that read-out and setting: for `Nc1c(C(=O)c2ccccc2)sc2nsc(SCCN3CCCC3)c12` the value was 14 µM (active).
Take `CCOC(=O)c1c(-c2ccc(C)cc2)csc1NC(=O)/C(C#N)=C/c1ccc(O)c(OC)c1`: the max response is 57.5% (inactive).
As for `COc1ccc(-c2cnnc(N/N=C/c3ccc(O)c(OC)c3)n2)cc1`, the Potency was 8.86 µM (active).
Take `Cc1ccc(N2C(=O)CS/C2=C(\C(Cl)=C(Cl)Cl)[N+](=O)[O-])cc1`: the max response was 1.1% (inactive).
For the molecule `CC(=O)N/N=C/c1cc(C(C)C)cc(/C=N/NC(C)=O)c1O`, the Potency is 18.4 µM (active).
As for `COc1ccc(NC(=O)c2cc(-c3ccccc3OC)on2)cc1`, the Potency is 3.14 µM (active).
For the molecule `Cc1cc(NC(=O)NC(=O)c2ccccc2NC(=O)C(C)N)ccc1Oc1ncc(Br)cn1` (stereo unspecified), the Potency was 0.444 µM (active).
The same measure, in the same setting: for `NC(=O)c1ccccc1NC(=S)NC(=O)CCc1ccccc1` the value was 5.59 µM (active).
Consider `CS(=O)(=O)N(CC(=O)N1CCN(Cc2ccccc2)CC1)c1ccccc1F`, for which the max response was -9.78% (inactive).
On to `COc1cccc(Nc2ncccc2C(=O)NCc2ccccc2)c1`, for which the Potency was 19.8 µM (active).
In the case of `Cc1ccc2ccc3cc(C(=O)Nc4ccc(C)c(F)c4)nc3c2[nH]1`, the max response was -25.1% (inactive).
Turning to `COc1ccc(-c2cnc3c(NC=O)cc(-c4cc(OC)c(OC)c(OC)c4)cn23)cc1OC`, the Potency was 12.5 µM (active).
As to `CCN(CC)C(=O)Cn1c(=O)n(-c2ccccc2)c(=O)c2c3c(sc21)CCC3`, the max response is -20.5% (inactive).
With `COc1cc(-c2cnc3c(NC(C)=O)cc(-c4ccccc4CN(C)C)cn23)cc(OC)c1OC`, the Potency is 14 µM (active).
As for `CCCCn1c(N)c(N(Cc2ccccc2OC)C(=O)c2ccc([N+](=O)[O-])s2)c(=O)[nH]c1=O`, the max response is -2.93% (inactive).
For the molecule `FC(F)(Cl)c1nnc2ccc(Cl)nn12`, the Potency is 6.27 µM (active).
For `CCOc1ccc2nc(N3C(=O)/C(=C/c4ccc(Cl)cc4)NC3=S)sc2c1`, the Potency is 18.4 µM (active).
Take `COc1ccc(NS(=O)(=O)c2cc([N+](=O)[O-])ccc2N/N=C/c2c(C)[nH]c3ccccc23)cc1`: the Potency was 18.4 µM (active).
Regarding `COc1cc(-c2nc3ccc(C)cn3c2NCc2ccccc2)ccc1SC1CCCCC1`, the max response is 34.4% (inactive).
Consider `Cn1c(=O)c(N)c2c3c(c(Br)ccc31)C(=O)c1ccccc1-2`, for which the max response was 44.6% (inactive).
For `NNC(=O)c1oc2nc(-c3ccccc3)cc(-c3ccco3)c2c1N`, the Potency is 18.4 µM (active).
On to `CC(=O)N1CCc2nc3sc(C(=O)c4ccc(F)cc4)c(N)c3c(C(F)(F)F)c2C1`, for which the Potency was 18.4 µM (active).
On the same count and under the same terms, for `Nc1c(C(=O)Nc2nccs2)sc2nc(-c3cccs3)cc(C(F)(F)F)c12` the value was 7.9 µM (active); for `COc1ccc(C)cc1Nc1c2c(nc3ccccc13)CCC2`, 0.886 µM (active).
As for `O=c1c[n+]([O-])c2ccccc2n1OCc1c(F)cccc1F`, the Potency was 19.8 µM (active).
Same read-out and setting: the figure for `Cn1c(=O)[nH]c(=O)c2c1nc(Br)n2Cc1cccc(Br)c1` is 7.04 µM (active); for `COc1cc(C(=O)Nc2ccc(C)cc2)c2ccccc2n1` it is 2.5 µM (active); for `COc1ccc(NC(=O)C2Cc3c(-c4cccc(C(C)=O)c4)ccnc3O2)cc1` (stereo unspecified) it is 3.96 µM (active).
Regarding `CCOC(=O)N1CCN(C(=O)c2cc(-c3ccc(OCC)cc3)nc3ccccc23)CC1`, the Potency was 7.04 µM (active).
The same measure, in the same setting: the figure for `Cc1cccc(C=Nc2ccccc2C(N)=O)c1` is 9.94 µM (active).
As to `CCCCCCc1cc2cc(-c3nnc(-c4ccccc4O)o3)c(=O)oc2cc1O`, the max response is 54.5% (inactive).
On the same count and under the same terms, the figure for `O=C(N/N=C/c1sc(=O)n(Cc2ccc(Br)cc2)c1Cl)c1ccco1` is -16.3% (inactive).
With `O=C(NCc1ccco1)C1Cc2c(-c3cccc(F)c3)ccnc2O1` (stereo unspecified), the Potency was 5.59 µM (active).
On the same count and under the same terms, the figure for `CC1(C)Cc2c(sc3ncnc(NNC(=S)NCc4ccccc4)c23)CO1` is 12.5 µM (active); for `O=C(Cc1n[nH]c(=O)c2ccccc12)OCC(=O)c1ccc2c(c1)OCCO2` it is 2.8 µM (active).
Still for that read-out and setting: the figure for `Cc1nnc(N2C(=O)c3cccc4c([N+](=O)[O-])ccc(c34)C2=O)s1` is 20.6 µM (active).
Consider `CNCC(O)Cn1c2c(c3ccccc31)CCCC2` (stereo unspecified), for which the max response is 20.6% (inactive).
Take `COC(=O)C1=C(Nc2ccc(C)cc2)C=C(C)C(C(=O)OC)C1c1cccc(OC)c1` (stereo unspecified): the Potency is 11.2 µM (active).
Still for that read-out and setting: for `COC(=O)/C(=C\Nc1ccc(Cl)cc1Cl)NC(=O)c1ccc(OC)cc1` the value was 1.98 µM (active); for `Cc1ccc(-c2cn3nc(-c4ccccc4)c(-c4ccccc4)nc3n2)cc1`, 16.4 µM (active).
The same measure, in the same setting: the figure for `CCOC(=O)c1cc2n(c1/N=C/N(C)C)-c1ccccc1C2=O` is 16.4 µM (active).
On the same count and under the same terms, the figure for `c1ccc2c(c1)Cc1cc3ccccc3nc1-2` is 1.64 µM (active); for `Cc1ccsc1/C=N\NC(=O)c1n[nH]c2c1CCC2` it is 7.04 µM (active).
Regarding `Cc1ccc(-c2ccc(/C=N/NC(N)=S)o2)cc1`, the max response was -14.5% (inactive).
As to `COc1cc2nc(SCC(=O)NCc3ccco3)n(Cc3ccc(Cl)cc3)c(=O)c2cc1OC`, the max response is -29.6% (inactive).
Still for that read-out and setting: the figure for `Cc1ccc(S(=O)c2ccc([N+](=O)[O-])c3nonc23)cc1` (stereo unspecified) is 28.3% (inactive).
`Cc1ccc(NC(=S)Nc2ccccn2)c(C)c1`: the max response is -5.64% (inactive).
With `O=C1OC(/C(=C\Nc2cc(Cl)ccc2O)[N+](=O)[O-])c2ccccc21` (stereo unspecified), the max response is 4.09% (inactive).
On to `Nc1c(C(=O)N/N=C/c2ccc(F)cc2)oc2nc(-c3ccccc3)cc(-c3ccco3)c12`, for which the Potency is 6.27 µM (active).
Still for that read-out and setting: for `N#CC1=C(N)Oc2cc(N)ccc2C1c1ccccc1` (stereo unspecified) the value was 15.8 µM (active).
For `COc1ccccc1-c1cc(-c2ccccc2)nc(SC(C(N)=O)c2ccccc2)c1C#N` (stereo unspecified), the max response is -23.2% (inactive).
The same measure, in the same setting: the figure for `Cc1cccc(N=C2NC(=O)/C(=C/c3cccn3C)S2)c1` is -23.6% (inactive).
Regarding `Cc1oc(C)c2c(=O)ccc3c(c12)OC(N)=C(C#N)C3c1ccc(F)cc1` (stereo unspecified), the max response is 44.8% (inactive).
Regarding `COc1cc(C(=O)OCC(=O)Nc2ccc(N3CCOCC3)cc2)ccc1OCC(C)C`, the max response was 8.76% (inactive).
For `CC(=O)c1ccc(-c2ccc(C(=O)Nc3nc(-c4ccccn4)cs3)o2)cc1`, the Potency is 12.5 µM (active).
As to `O=C(Nc1nc2ccccc2s1)c1ccc([N+](=O)[O-])o1`, the max response was -24.2% (inactive).
As for `CC(=O)c1cc(NC(=O)c2ccc(C)cc2)c(=O)oc1/C=C/N(C)C`, the Potency was 14.6 µM (active).
For the molecule `O=C(NCc1ccccc1)C1Cc2c(-c3cccc(F)c3)ccnc2O1` (stereo unspecified), the Potency is 1.4 µM (active).
Still for that read-out and setting: for `Cc1cccc(C)c1OCC(=O)N/N=C/c1ccc2c(c1)OCO2` the value was 6.27 µM (active); for `CC[n+]1ccccc1/C=C/c1ccc(N(C)C)cc1`, 20.6 µM (active).
Turning to `Cc1cc(=O)oc2cc(OCC(=O)N3c4ccccc4CC3C)ccc12` (stereo unspecified), the Potency is 4.44 µM (active).
For the molecule `O=S(=O)(Nc1nc2ccccc2nc1N1CCN(c2ccccn2)CC1)c1ccc(Cl)cc1`, the Potency was 16.4 µM (active).
On the same count and under the same terms, for `N=C1S/C(=C\c2ccc(-c3cccc(Cl)c3)o2)C(=O)N1c1nccs1` the value was 16.4 µM (active); for `O=c1cc(-c2ccccc2)[nH]c2ccccc12`, 3.14 µM (active).
In the case of `CC[n+]1c(/C=C/N(C)c2ccccc2)oc2ccc(F)cc21`, the Potency was 14 µM (active).
On to `COc1ccc2oc(-c3ccccc3[N+](=O)[O-])cc(=O)c2c1`, for which the Potency is 5.59 µM (active).
As to `O=C1Nc2ccc(Br)cc2C12NNc1ccccc1O2` (stereo unspecified), the Potency was 15.8 µM (active).
With `COc1cccc(N2CCN(Cc3nc4scc(-c5ccccc5)c4c(=O)[nH]3)CC2)c1`, the Potency is 12.5 µM (active).
On the same count and under the same terms, for `Nc1c(C(=O)Nc2nc3ccccc3s2)sc2nc(-c3cccs3)ccc12` the value was 6.51 µM (active); for `O=[N+]([O-])c1ccc(N/N=C/C=C/c2ccco2)cc1`, 18.4 µM (active).
As to `S=C(NCc1ccco1)Nc1ccc(Cl)cn1`, the max response was -10.1% (inactive).
Take `CC(C)Cn1c(N)c(C(=O)COC(=O)c2ccc([N+](=O)[O-])o2)c(=O)n(C)c1=O`: the max response was 8.96% (inactive).
Regarding `CC(C)(C)OC(=O)NC(Cc1ccccc1)C(=O)N1CCC(C(=O)NCC(=O)Nc2ccc(F)cc2)CC1` (stereo unspecified), the Potency is 23.1 µM (active).
Turning to `Cc1ccc(N=C2NC(=O)CC(C(=O)Nc3ccc4c(c3)OCO4)S2)cc1` (stereo unspecified), the max response is -13.3% (inactive).
Regarding `CCS(=O)(=O)C1=NN2C(=N)/C(=C\c3ccc(SCc4ccco4)o3)C(=O)N=C2S1`, the max response was 2.81% (inactive).
Same read-out and setting: for `O=C(/C=C/c1ccco1)N1CCc2ccccc21` the value was -19.9% (inactive).
Take `O=C(N/N=C/c1ccc(Cl)cc1)c1cc(-c2cccnc2)nc2ccccc12`: the Potency was 2.5 µM (active).
